The values below come from PubChem BioAssay.

Assay [1] in a line: rapamycin-like changes in RPL19A-GFP expression – cell-based, S. cerevisiae, multiplex flow cytometry, primary screen (AID 1862; in the data active means percent of DMSO control GFP below about 86%;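 further: lower values mimic rapamycin by blocking the RPL19A rise seen in DMSO cells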). Conditions: S. cerevisiae RPL19A-GFP strain, flow cytometry fluorescence, 3 h; at 10 µM; stronger effect = lower value. On the technique in general: In flow cytometry, cells or beads pass a laser one at a time.
A short description of assay [2]: TOR pathway GLN3 branch reporter MEP2-GFP changes – S. cerevisiae, multiplex flow cytometry, primary screen (AID 1867;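 active means GFP response, as percent of the DMSO control, above the screen-wide mean plus 3 SD, about 139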;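 further: median GFP channel fluorescence of barcode-gated MEP2-GFP cells measured by flow cytometry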). Conditions: S. cerevisiae MEP2-GFP strain, 3 h, at 10 µM, stronger effect = higher value.
Assay [3] can be described thus: TOR pathway RTG branch CIT2 reporter changes – S. cerevisiae, GFP fusion, multiplex flow cytometry, primary screen (AID 1870;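 active means percent response above a set limit, the screen-wide mean plus 3 SD, cut at about 130% in these data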;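 further: barcoded CIT2-GFP strain pooled with four other GFP strains with rapamycin as positive control; median GFP fluorescence per well over plate mean of DMSO wells so 100% = DMSO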). Conditions: S. cerevisiae CIT2-GFP expression, 3 h, at 10 µM, stronger effect = higher value.
A short description of assay [4]: TOR pathway LAP4-GFP level changes – S. cerevisiae, multiplex flow cytometry, primary screen (AID 1873;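 active means GFP signal, as percent of the solvent control, above the screen mean plus 3 SD, about 149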). Conditions: S. cerevisiae LAP4-GFP expression, 3 h, at 10 µM, stronger effect = higher value.
Assay [5] can be described thus: yeast AGP1-GFP level changes, GLN3 branch – cell-based, multiplex flow cytometry, S. cerevisiae, primary screen (AID 1887;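 active means GFP signal above the screen-wide mean plus 3 SD, that is over about 124.5% of the solvent control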;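 further: AGP1-GFP fusion strain of S. cerevisiae within a five-strain barcoded multiplex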). Conditions: 3 h, at 10 µM, stronger effect = higher value.
Assay [6] in a line: reduced mouse 2C T cell binding to pMHC/ICAM-1 vesicles – MLPCN validation set, flow cytometry, LFA-1/ICAM-1 modulator project, pilot screen (AID 2523;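 active means response below a set limit, under 55% cells CD8-positive and vesicle-bound, and CD8 cells' 90th-percentile brightness under 279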;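 on vesicle binding response: mean PE anti-B7-1 fluorescence of CD8+ cells relative to row control; 100% = QL9-loaded vesicles with DMSO vehicle in the same plate row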). Conditions: 2C mouse CD8+ T cells, at 7 µM, stronger effect = lower value; double positive events: measured here: CD8+/vesicle+ event percentage.
Assay [7] deals with Integrin beta-1 (Homo sapiens) + Integrin alpha-4 (Homo sapiens) (UniProt P13612+P05556). Put plainly: alpha4beta1 integrin LIBS antibody binding reduction – U937 cells, HUTS-21 mAb, flow cytometry, validation set, VLA-4 allosteric modulator project, pilot screen (AID 2674;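 active means inhibition above 50%, about 3 SD of the validation set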;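 further: antibody binding induced by the VLA-4 ligand LDV present at three times its Kd; 0% = LDV ligand with antibody and no compound and 100% = antibody without LDV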). Conditions: HUTS-21 LIBS mAb binding, at 6.7 µM, stronger effect = higher value.
Assay [8] can be described thus: calorie-restriction mimetic ROS inhibitors, yeast – validation compound set, pilot screen (AID 2706;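 active means superoxide response below 65% of plate, a cut near 3 SD across the whole screen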;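 further: yeast exposed to compound for one week at 30 degrees C before staining; 100% = mean of all compound wells on the same plate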). Conditions: S. cerevisiae aging, superoxide DHE fluorescence; at 10 µM; stronger effect = lower value.
Assay [9] concerns the target Beta-adrenergic receptor kinase 1 (Homo sapiens) (UniProt P25098). Put plainly: GRK2 binders displacing RNA aptamer, biochemical, validation, human GRK2, bead flow cytometry (AID 488806;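 active means aptamer binding inhibition above 30%, about 3 SD of noise from non-fluorescent compounds; inactive means inhibition at or below 30%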). Conditions: bead-bound GRK2, FAM-aptamer displacement, at 10 µM, stronger effect = higher value.
Assay [10] has as its target Beta-2 adrenergic receptor (Homo sapiens) (UniProt P07550). Put plainly: agonist-induced loss of surface beta2AR – cell-based, FAP fluorogen, flow cytometry, validation set, pilot screen (AID 504459;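 active means percent response above 42, roughly 3 SD of non-fluorescent test compounds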;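 further: agonist-driven loss of surface beta2AR via internalization measured by FAP dye flow cytometry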). Conditions: Am2.2-beta2AR cells, at 10 µM, stronger effect = higher value.
Assay [11] addresses AP-2 complex subunit beta (Homo sapiens) (UniProt P63010). Put plainly: beta-arrestin/AP2 interaction blockers – biochemical, validation set, GST-AP2 beads, flow cytometry, pilot screen (AID 504541;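 active means inhibition above 54%, about 3 SD of non-fluorescent compounds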;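 further: AP2 carries R879A mutation and is captured from E. coli lysate; bead-bound FITC arrestin peptide fluorescence measuring arrestin peptide binding to AP2; 0% = DMSO wells and 100% = excess unlabeled arrestin peptide control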). Conditions: FITC arrestin peptide, at 10 µM, stronger effect = higher value.
A short description of assay [12]: cytosolic pH regulators acting via V-ATPase – S. cerevisiae, pHLuorin, HTS validation (AID 504600; in the data active means response above about 15%;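 further: plate controls were DMSO for no effect and reference compound for full effect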). Conditions: V-ATPase proton transport, at 10 µM, stronger effect = higher value.
Assay [13] deals with anti-desmoglein-3 scFv antibody binding to human DSG3. Put plainly: blockers of pathogenic pemphigus antibody–desmoglein-3 binding – biochemical, validation compound set, bead-based, flow cytometry, pilot screen (AID 588368;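 active means binding below the plate cutoff, the plate median minus 3 SD, with a reading above zero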;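 further: signal is the median channel fluorescence of bead-bound GFP antibody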). Conditions: Protein G beads, DSG3-Fc, scFv-GFP binding, at 10 µM, stronger effect = lower value.
For assay [14], the system named is Botulinum neurotoxin type F light chain protease (Clostridium botulinum). Put plainly: Clostridium botulinum type F light chain protease inhibitors, microsphere substrate cleavage, validation (AID 588459). Conditions: multiplex microsphere protease substrate cleavage assay, flow cytometry; at 10 µM; stronger effect = higher value.
Assay [15] addresses Botulinum neurotoxin type A (Clostridium botulinum) (UniProt P0DPI0). Put plainly: BoNT/A light chain protease inhibitors, biochemical, multiplex microsphere flow cytometry, validation set (AID 588460). Conditions: at 10 µM, stronger effect = higher value.
Assay [16] deals with Lethal factor (Bacillus anthracis) (UniProt P15917). Put plainly: Bacillus anthracis lethal factor inhibition, microsphere flow cytometry protease assay, validation at 10 µM (AID 588461). Conditions: multiplex microsphere protease cleavage assay, stronger effect = higher value.
The nature of assay [17]: Nile Red efflux blockade in pump-expressing yeast – validation compound set, multiplex, phenotypic, pilot screen (AID 588506;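 active means efflux inhibition above 0.42, the validation set average plus 4 SD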;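 further: Nile Red retained in cells so higher fluorescence means more efflux inhibition; 0 = negative control wells and 1 = enniatin B 25 µM full block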). Conditions: S. cerevisiae pump-expressing triplex, Nile Red efflux flow cytometry; at 10 µM; stronger effect = higher value.
For assay [18], the target named is ATP-binding cassette sub-family B member 6 (Homo sapiens) (UniProt Q9NP58). Put plainly: blockers of ABCB6-driven porphyrin uptake – K562-ABCB6 cells, flow cytometry, validation set, pilot screen (AID 588550;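 active means inhibition above the screen-wide mean plus 3 SD, about 51%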;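 further: 0% = DMSO wells and 100% = benzethonium chloride 70 µM positive control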). Conditions: K562-ABCB6 porphyrin accumulation, 1 h, at 10 µM, stronger effect = higher value.
Assay [19] in a line: AML differentiation inducers, ER-HoxA9 marrow cells – cell-based, GFP/MAC1 double positive, flow cytometry, validation set, primary screen (AID 588685;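 active means differentiation response of at least 50%, scaled between solvent and reference control, from cells with both markers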;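 further: compound exposure lasts four days before antibody staining and flow analysis; 0% = DMSO wells and 100% = 5 µM fulvestrant positive control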). Conditions: stronger effect = higher value.

Results filed as inconclusive are left out. Calls of active or inactive are those of the source. Unless noted, how the calls were made is not given here.

Chain of Integrin beta-1 (Homo sapiens) + Integrin alpha-4 (Homo sapiens) (P05556 whole entry, looked up): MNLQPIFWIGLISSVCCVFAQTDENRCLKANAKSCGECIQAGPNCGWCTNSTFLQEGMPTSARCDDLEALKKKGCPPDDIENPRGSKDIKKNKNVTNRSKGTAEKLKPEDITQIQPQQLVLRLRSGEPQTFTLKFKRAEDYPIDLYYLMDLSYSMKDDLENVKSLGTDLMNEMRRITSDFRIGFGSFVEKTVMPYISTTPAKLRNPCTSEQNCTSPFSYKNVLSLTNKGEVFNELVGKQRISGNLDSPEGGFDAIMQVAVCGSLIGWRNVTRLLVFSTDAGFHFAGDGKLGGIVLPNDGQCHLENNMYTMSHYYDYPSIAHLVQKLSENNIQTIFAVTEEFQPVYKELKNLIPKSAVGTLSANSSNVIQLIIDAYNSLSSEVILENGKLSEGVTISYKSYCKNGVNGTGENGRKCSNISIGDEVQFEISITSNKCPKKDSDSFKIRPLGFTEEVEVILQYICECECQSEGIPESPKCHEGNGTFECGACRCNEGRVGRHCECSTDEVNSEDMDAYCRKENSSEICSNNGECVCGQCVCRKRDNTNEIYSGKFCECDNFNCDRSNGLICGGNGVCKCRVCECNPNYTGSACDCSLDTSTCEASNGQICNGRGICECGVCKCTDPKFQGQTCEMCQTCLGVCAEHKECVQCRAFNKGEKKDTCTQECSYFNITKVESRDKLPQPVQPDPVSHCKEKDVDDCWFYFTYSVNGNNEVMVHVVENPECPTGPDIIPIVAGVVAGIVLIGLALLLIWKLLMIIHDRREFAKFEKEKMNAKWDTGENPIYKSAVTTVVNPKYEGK
Chain of Integrin beta-1 (Homo sapiens) + Integrin alpha-4 (Homo sapiens) (P13612 whole entry, looked up): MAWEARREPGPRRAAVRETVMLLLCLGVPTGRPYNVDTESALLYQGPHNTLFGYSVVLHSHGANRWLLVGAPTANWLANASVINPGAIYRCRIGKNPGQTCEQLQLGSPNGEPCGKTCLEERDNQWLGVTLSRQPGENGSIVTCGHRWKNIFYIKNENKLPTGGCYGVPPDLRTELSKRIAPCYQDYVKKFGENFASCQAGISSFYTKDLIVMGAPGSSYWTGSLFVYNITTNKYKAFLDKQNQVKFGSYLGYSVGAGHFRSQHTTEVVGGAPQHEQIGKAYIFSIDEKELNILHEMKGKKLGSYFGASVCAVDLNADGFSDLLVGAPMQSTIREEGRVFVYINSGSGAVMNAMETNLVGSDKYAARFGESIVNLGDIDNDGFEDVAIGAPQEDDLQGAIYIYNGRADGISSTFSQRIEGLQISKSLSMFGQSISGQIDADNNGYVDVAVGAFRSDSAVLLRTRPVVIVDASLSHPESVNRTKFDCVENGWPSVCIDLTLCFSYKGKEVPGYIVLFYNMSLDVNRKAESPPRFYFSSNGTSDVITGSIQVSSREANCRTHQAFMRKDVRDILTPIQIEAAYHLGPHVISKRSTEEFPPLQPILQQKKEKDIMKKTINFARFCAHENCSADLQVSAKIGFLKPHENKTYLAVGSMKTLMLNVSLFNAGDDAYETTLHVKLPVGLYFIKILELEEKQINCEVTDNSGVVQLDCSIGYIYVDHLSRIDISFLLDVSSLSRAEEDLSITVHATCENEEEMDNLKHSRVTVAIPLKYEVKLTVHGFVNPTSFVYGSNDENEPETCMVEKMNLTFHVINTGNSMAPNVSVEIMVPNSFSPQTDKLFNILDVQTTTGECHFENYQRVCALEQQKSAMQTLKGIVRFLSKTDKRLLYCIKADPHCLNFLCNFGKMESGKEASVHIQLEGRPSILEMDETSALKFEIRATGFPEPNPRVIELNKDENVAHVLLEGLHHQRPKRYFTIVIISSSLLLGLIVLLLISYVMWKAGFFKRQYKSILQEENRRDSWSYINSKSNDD
Chain of ATP-binding cassette sub-family B member 6 (Homo sapiens) (Q9NP58 whole entry, looked up): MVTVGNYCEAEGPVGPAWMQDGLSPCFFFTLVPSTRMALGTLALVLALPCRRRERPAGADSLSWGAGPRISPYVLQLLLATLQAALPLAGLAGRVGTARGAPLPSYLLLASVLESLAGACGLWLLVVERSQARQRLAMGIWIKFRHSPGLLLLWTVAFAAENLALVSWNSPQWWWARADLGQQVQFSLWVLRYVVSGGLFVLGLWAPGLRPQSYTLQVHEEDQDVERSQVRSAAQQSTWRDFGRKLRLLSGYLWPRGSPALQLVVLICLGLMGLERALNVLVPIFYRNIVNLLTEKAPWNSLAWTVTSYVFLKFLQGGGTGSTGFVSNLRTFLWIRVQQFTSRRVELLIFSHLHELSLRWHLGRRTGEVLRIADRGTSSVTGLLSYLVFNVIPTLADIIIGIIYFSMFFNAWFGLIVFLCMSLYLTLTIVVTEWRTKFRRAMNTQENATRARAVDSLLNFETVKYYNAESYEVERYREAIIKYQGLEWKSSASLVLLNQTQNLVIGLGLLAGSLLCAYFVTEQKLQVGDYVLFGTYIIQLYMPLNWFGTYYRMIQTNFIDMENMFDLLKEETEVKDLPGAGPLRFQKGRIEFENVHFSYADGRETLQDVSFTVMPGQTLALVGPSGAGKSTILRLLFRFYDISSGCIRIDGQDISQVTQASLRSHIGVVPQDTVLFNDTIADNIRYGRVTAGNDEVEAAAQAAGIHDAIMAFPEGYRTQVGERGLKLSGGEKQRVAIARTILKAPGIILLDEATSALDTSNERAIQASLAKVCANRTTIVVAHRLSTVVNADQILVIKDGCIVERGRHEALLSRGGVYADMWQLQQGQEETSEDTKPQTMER
Chain of Beta-2 adrenergic receptor (Homo sapiens) (P07550 whole entry, looked up): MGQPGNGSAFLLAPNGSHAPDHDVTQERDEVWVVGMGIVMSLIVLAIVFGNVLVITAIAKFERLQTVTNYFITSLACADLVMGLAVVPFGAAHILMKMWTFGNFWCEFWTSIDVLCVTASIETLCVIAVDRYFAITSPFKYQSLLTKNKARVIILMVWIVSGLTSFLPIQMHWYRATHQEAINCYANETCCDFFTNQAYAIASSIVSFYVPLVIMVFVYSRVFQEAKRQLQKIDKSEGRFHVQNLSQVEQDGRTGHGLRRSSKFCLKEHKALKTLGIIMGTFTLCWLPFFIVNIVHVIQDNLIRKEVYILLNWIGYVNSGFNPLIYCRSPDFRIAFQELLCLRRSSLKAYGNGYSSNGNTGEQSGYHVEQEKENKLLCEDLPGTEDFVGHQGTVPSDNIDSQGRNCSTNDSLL
Chain of Botulinum neurotoxin type A (Clostridium botulinum) (P0DPI0 whole entry, looked up): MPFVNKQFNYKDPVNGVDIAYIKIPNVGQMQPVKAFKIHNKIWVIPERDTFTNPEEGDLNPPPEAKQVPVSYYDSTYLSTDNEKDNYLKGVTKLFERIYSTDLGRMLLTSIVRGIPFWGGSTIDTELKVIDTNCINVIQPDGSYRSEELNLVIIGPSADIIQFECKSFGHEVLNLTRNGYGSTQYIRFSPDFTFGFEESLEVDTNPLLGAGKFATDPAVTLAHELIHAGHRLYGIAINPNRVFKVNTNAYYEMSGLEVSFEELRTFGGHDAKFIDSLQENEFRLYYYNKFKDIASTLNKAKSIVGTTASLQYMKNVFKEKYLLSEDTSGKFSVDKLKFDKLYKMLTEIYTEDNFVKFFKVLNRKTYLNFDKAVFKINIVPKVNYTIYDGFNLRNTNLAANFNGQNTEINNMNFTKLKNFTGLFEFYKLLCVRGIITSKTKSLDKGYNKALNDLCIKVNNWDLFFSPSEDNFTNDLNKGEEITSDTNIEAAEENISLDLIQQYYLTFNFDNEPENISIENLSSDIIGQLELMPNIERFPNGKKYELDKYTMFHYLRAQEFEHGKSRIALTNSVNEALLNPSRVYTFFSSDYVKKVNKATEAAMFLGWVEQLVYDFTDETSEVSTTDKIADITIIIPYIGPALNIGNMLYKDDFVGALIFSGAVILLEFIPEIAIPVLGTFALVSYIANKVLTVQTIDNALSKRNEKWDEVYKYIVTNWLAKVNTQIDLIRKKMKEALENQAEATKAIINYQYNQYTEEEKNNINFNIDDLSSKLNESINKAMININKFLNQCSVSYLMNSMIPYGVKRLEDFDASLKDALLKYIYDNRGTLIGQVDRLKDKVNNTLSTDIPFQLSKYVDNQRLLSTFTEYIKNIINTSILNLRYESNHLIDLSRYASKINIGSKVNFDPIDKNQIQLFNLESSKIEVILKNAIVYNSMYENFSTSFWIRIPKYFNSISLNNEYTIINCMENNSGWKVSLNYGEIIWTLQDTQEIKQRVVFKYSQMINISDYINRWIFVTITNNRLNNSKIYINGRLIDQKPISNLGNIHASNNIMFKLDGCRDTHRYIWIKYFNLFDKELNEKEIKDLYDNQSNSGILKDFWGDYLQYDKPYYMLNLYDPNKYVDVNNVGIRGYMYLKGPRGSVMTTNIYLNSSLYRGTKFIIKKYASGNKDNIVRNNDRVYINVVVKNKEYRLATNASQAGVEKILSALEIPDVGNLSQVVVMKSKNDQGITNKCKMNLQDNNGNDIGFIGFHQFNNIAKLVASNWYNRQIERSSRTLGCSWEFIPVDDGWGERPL
Chain of Beta-adrenergic receptor kinase 1 (Homo sapiens) (P25098 whole entry, looked up): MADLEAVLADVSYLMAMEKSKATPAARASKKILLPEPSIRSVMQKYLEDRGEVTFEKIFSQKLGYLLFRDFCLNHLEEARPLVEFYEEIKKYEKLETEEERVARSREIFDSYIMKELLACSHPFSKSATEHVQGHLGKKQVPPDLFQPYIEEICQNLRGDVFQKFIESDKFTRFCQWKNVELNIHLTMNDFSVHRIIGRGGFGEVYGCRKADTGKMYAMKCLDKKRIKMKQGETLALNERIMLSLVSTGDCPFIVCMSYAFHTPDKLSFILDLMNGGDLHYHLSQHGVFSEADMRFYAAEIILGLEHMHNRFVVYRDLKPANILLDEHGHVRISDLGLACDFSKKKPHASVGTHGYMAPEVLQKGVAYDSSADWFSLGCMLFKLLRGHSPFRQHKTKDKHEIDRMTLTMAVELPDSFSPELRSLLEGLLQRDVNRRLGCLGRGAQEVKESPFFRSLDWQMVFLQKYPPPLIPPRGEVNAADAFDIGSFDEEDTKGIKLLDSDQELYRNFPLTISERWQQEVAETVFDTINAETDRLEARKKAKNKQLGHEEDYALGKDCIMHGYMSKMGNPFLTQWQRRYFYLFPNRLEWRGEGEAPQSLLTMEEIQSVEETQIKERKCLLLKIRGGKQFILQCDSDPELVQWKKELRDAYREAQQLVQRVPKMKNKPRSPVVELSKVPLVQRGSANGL

Broadly, the inhibition is the relative decrease from the control value, in per cent. For the molecule `c1ccc2c(c1)[nH]c1cnccc12`, the percent of DMSO control GFP in assay [1] was 102% (inactive). The GFP response vs DMSO in assay [2] is 97.2% (inactive); in assay [4], 88.1% (inactive). The percent response of DMSO control in assay [3] was 104% (inactive). The GFP response, % of DMSO in assay [5] is 95.9% (inactive). This molecule also yielded a double positive events in assay [6] of 62.8%. Also, the vesicle binding response in [6] was 961% (inactive). Besides, the inhibition in assay [7] was -18.1% (inactive); in assay [11], -7.59% (inactive); in assay [14], 5.3% (inactive); in [15], 2.5% (inactive); in [16] it was -4.7% (inactive); in [18] it was 0% (inactive). Further, the superoxide response (% of plate) in assay [8] was 99.7% (inactive). Besides, in [9], the aptamer binding inhibition is 0% (inactive). The response in assay [10] was -10.7% (inactive); in assay [12], -0.12% (inactive). The binding (% of control) in [13] was 96.1% (inactive). Further, in [17], the efflux inhibition (fraction of control) is 0.14 (inactive). Besides, the differentiation response in assay [19] is 2.2% (inactive).
For `COc1ccccc1CN1CCCCC1c1cccnc1` (stereo not given), in assay [1], the percent of DMSO control GFP was 104% (inactive). Besides, the GFP response vs DMSO in assay [2] was 99.3% (inactive); in assay [4], 97.3% (inactive). For the same molecule, the percent response of DMSO control in assay [3] was 106% (inactive). For the same molecule, the GFP response, % of DMSO in [5] is 107% (inactive). Also, the double positive events in assay [6] was 65.8%. Also, the vesicle binding response in [6] was 217% (inactive). For the same molecule, the inhibition in [7] is 4.73% (inactive); in assay [11], 1.86% (inactive); in [14], 1.4% (inactive); in [15], -0.8% (inactive); in [16], 4% (inactive); in assay [18], 6% (inactive). For the same molecule, the superoxide response (% of plate) in [8] is 98.9% (inactive). The aptamer binding inhibition in assay [9] is 6% (inactive). For the same molecule, the response in [10] is -6.83% (inactive); in assay [12], -0.89% (inactive). Further, in assay [13], the binding (% of control) is 97.1% (inactive). Moreover, the efflux inhibition (fraction of control) in assay [17] was -0.17 (inactive). Also, the differentiation response in assay [19] is 7.09% (inactive).
Take `CC(C)C(=O)Nc1ccc(S(=O)(=O)N2CC3CC(C2)c2cccc(=O)n2C3)cc1` (stereo not given): the percent of DMSO control GFP in assay [1] is 97.4% (inactive). For the same molecule, the GFP response vs DMSO in assay [2] is 95.2% (inactive); in assay [4], 86.3% (inactive). Also, the percent response of DMSO control in assay [3] was 104% (inactive). Besides, the GFP response, % of DMSO in assay [5] was 93.1% (inactive). In assay [6], this molecule returned a double positive events of 58.5%. The vesicle binding response in assay [6] was 184% (inactive). For the same molecule, the inhibition in assay [7] is -5.89% (inactive); in assay [11] it was 10.6% (inactive); in assay [14], 4.8% (inactive); in assay [15], 0.5% (inactive); in assay [16] it was 0.3% (inactive); in [18] it was 2% (inactive). For the same molecule, the superoxide response (% of plate) in [8] was 106% (inactive). The aptamer binding inhibition in [9] was 3% (inactive). Also, the figures for the response in [10] and in assay [12] were -5.34% (inactive) and -0.52% (inactive), respectively. Also, in assay [13], the binding (% of control) is 100% (inactive). Also, in [17], the efflux inhibition (fraction of control) is -0.24 (inactive). Also, the differentiation response in assay [19] is 13.6% (inactive).
Regarding `COc1ccc(OC)c([C@@H](O)[C@H](C)NC(C)(C)C)c1`, the percent of DMSO control GFP in assay [1] was 100% (inactive). Moreover, the values for the GFP response vs DMSO in [2] and in assay [4] were 102% (inactive) and 91.5% (inactive), respectively. For the same molecule, the percent response of DMSO control in [3] was 94.5% (inactive). The GFP response, % of DMSO in assay [5] is 88.8% (inactive). Further, the double positive events in assay [6] is 62%. Also, the vesicle binding response in [6] was 157% (inactive). Also, the inhibition in assay [7] was -6.45% (inactive); in [11], -6.97% (inactive); in assay [14], -0.4% (inactive); in [15], -1.1% (inactive); in [16], 1.4% (inactive); in assay [18], 18% (inactive). Also, the superoxide response (% of plate) in assay [8] was 102% (inactive). The aptamer binding inhibition in assay [9] was 0% (inactive). The response is 14.8% (inactive) in assay [10] and 0.56% (inactive) in [12]. For the same molecule, the binding (% of control) in [13] was 106% (inactive). For the same molecule, in assay [17], the efflux inhibition (fraction of control) was 0.28 (inactive). Also, in assay [19], the differentiation response was -6.03% (inactive).
